Assay results published in PubChem BioAssay (NCATS).
Results filed as inconclusive are left out. Where a call stands in place of a potency, no number is given. Active and inactive are the calls of the source. Calls come from the whole dose curve; as a rule, active = well fitted curve in the direction sought with a large enough effect; inconclusive = small, poorly fitted or top-dose-only effect, or another doubt; inactive = no such curve, though single readings can be large; an effect the other way counts as inactive or inconclusive.

Experiments:
[1] = Quantitative High-Throughput drug screen in 47 multiple myeloma cell lines against the NCATS MIPE library collection: FR4_PLB cell viability assay (AID 1918924; note: nearly all actives have a fitted effect of over 35% in size; note: potency is the fitted concentration of half-maximal effect)
Summary of the method: (§1)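 qHTS of the MIPE 4.0 collection: 500 myeloma cells/well, 48 h drug exposure at 37C in 5% CO2, then CellTiter-Glo for 5 min at room temperature before luminescence reading.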

[2] = Quantitative High-Throughput drug screen in 47 multiple myeloma cell lines against the NCATS MIPE library collection: Delta47_JCRB cell viability assay (AID 1918925; note: nearly all actives have a fitted effect of over 45% in size; note: potency is the fitted concentration of half-maximal effect)
Summary of the method: (§2)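 Approved and investigational drugs from MIPE 4.0 were added by pin tool to 500 cells per well. After 48 hours at 37C, ATP-based CellTiter-Glo luminescence indicated remaining viability.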

[3] = Quantitative High-Throughput drug screen in 47 multiple myeloma cell lines against the NCATS MIPE library collection: EJM_DSMZ cell viability assay (AID 1918926; note: nearly all actives have a fitted effect of over 30% in size; note: potency is the fitted concentration of half-maximal effect)
Summary of the method: as §2

[4] = Quantitative High-Throughput drug screen in 47 multiple myeloma cell lines against the NCATS MIPE library collection: AMO1_DSMZ cell viability assay (AID 1918927; note: nearly all actives have a fitted effect of over 30% in size; note: potency is the fitted concentration of half-maximal effect)
Summary of the method: as §2

[5] = Quantitative High-Throughput drug screen in 47 multiple myeloma cell lines against the NCATS MIPE library collection: ARP1_JJKsccF8 cell viability assay (AID 1918928; note: nearly all actives have a fitted effect of over 40% in size; note: potency is the fitted concentration of half-maximal effect)
Summary of the method: (§3)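 CellTiter-Glo luminescence after 48 h exposure gives viability, scaled between DMSO-only (100%) and media-only (0%) controls. Library compounds are pinned onto 500 myeloma cells per well, incubated at 37C with 5% CO2.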

[6] = Quantitative High-Throughput drug screen in 47 multiple myeloma cell lines against the NCATS MIPE library collection: ARD_JJKsccE7 cell viability assay (AID 1918929; note: potency is the fitted concentration of half-maximal effect)
Summary of the method: as §2

[7] = Quantitative High-Throughput drug screen in 47 multiple myeloma cell lines against the NCATS MIPE library collection: Karpas620_DSMZ cell viability assay (AID 1918959); note: nearly all actives have a fitted effect of over 30% in size; note: potency is the fitted concentration of half-maximal effect
Summary of the method: as §1

[8] = Quantitative High-Throughput drug screen in 47 multiple myeloma cell lines against the NCATS MIPE library collection: KMM1_JCRB cell viability assay (AID 1918960); note: nearly all actives have a fitted effect of over 30% in size; note: potency is the fitted concentration of half-maximal effect
Summary of the method: as §3

[9] = Quantitative High-Throughput drug screen in 47 multiple myeloma cell lines against the NCATS MIPE library collection: KHM11_PLB cell viability assay (AID 1918962); note: nearly all actives have a fitted effect of over 35% in size; note: potency is the fitted concentration of half-maximal effect
Summary of the method: as §1

[10] = Quantitative High-Throughput drug screen in 47 multiple myeloma cell lines against the NCATS MIPE library collection: JIM3_ECACC cell viability assay (AID 1918963; note: nearly all actives have a fitted effect of over 35% in size; note: potency is the fitted concentration of half-maximal effect)
Summary of the method: as §1

[11] = Quantitative High-Throughput drug screen in 47 multiple myeloma cell lines against the NCATS MIPE library collection: JIM1_ECACC cell viability assay (AID 1918964; note: potency is the fitted concentration of half-maximal effect)
Summary of the method: as §2

[12] = Quantitative High-Throughput drug screen in 47 multiple myeloma cell lines against the NCATS MIPE library collection: INA6_PLB cell viability assay (AID 1918965; note: nearly all actives have a fitted effect of over 55% in size; note: potency is the fitted concentration of half-maximal effect)
Summary of the method: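 Luminescent ATP measurement with CellTiter-Glo gives viability, scaled between DMSO-only wells (100%) and media-only wells (0%). Cells, 500 per well, faced library compounds for 48 hours at 37C.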

[13] = Quantitative High-Throughput drug screen in 47 multiple myeloma cell lines against the NCATS MIPE library collection: JJN3_DSMZ cell viability assay (AID 1918966; note: nearly all actives have a fitted effect of over 50% in size; note: potency is the fitted concentration of half-maximal effect)
Summary of the method: as §2

[14] = target: Glutathione peroxidase 1 (Homo sapiens) (UniProt P07203); experiment: Primary qHTS Assay for Inhibitors of Recombinant Selenoprotein Glutathione Peroxidase 1 (GPX1) (AID 1845191); note: nearly all actives have a fitted effect of over 65% in size
Chain of Glutathione peroxidase 1 (Homo sapiens) (P07203 whole entry, looked up): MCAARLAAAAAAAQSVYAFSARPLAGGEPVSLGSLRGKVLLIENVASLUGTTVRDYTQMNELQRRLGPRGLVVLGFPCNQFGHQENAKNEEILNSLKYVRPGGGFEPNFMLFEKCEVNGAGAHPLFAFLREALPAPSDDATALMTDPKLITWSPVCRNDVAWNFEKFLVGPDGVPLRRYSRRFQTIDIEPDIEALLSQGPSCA
Summary of the method: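 GPX1 10 nM, GR 100 nM, GSH 1 mM, NADPH 0.5 mM, CHP 0.5 mM (final). 30-min cpd preincubation, RT. Ex340/Em450 read t=0, t=15 min.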

[15] = target: Luciferin 4-monooxygenase (Photinus pyralis) (UniProt P08659); experiment: Primary firefly luciferase (FLuc) qHTS assay for identification of artifact compounds. (AID 1845220); conditions: outcome: dose series up to 54.1 µM unless noted; note: nearly all actives have a fitted effect of over 60% in size
Summary of the method: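 qHTS, 15 min compound preincubation with substrate (10 uM luciferin, 10 uM ATP) at RT, then 10 nM FLuc; 5 min; luminescence; % inhibition vs no-enzyme/DMSO controls, 4-parameter Hill fit.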

[16] = test system: Nanoluciferase (engineered Oplophorus gracilirostris luciferase); experiment: Primary Nanoluciferase (NLuc) qHTS assay for identification of artifact compounds. (AID 1845222); note: series mostly up to about 54 µM
Summary of the method: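 Luminescence read-out of secreted NLuc in S16 cell conditioned medium (1:55); compounds tested with 15 min RT preincubation, then Nano-Glo substrate 1:100, 5 min. % inhibition vs no-enzyme and DMSO controls, 4-parameter Hill fit.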

[17] = Primary redox qHTS assay for identification of artifact compounds. (AID 1845223)
Summary of the method: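 Redox-cycling detection via DTT (250 uM final) oxidation coupled to Amplex Red (25 uM)/HRP (250 mU/mL) in HBSS. 15 min preincubation plus 30 min after DTT, room temperature. Ex/Em 525/598 nm; 4-parameter Hill fit against DMSO and 10 uM DA3003.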

Structure (SMILES)	Potency [1]	Potency [2]	Potency [3]	Potency [4]	Potency [5]	Potency [6]	Potency [7]	Potency [8]	Potency [9]	Potency [10]	Potency [11]	Potency [12]	Potency [13]	Potency [14]	outcome [15]	outcome [16]	outcome [17]
CC(C)[C@]12O[C@@H]1[C@@H]1O[C@]13[C@]1(O[C@H]1C[C@@H]1C4=C(CC[C@@]13C)C(=O)OC4)[C@H]2O	inactive	inactive	inactive	inactive	inactive	inactive	inactive	inactive	inactive	inactive	inactive	inactive	inactive	–	–	–	–
COc1cccc2c1[C@]13CCN(CC4CC4)[C@H](C2)[C@]1(OC)CCC(=O)C3	inactive	inactive	inactive	inactive	inactive	inactive	inactive	–	inactive	inactive	–	inactive	–	–	–	–	–
CCC(=O)OC1CCC2C3CCC4=CC(=O)CC[C@@]4(C)C3CC[C@]12C (stereo partly specified)	inactive	18.7 µM (active)	inactive	inactive	–	inactive	inactive	–	inactive	inactive	–	20.9 µM (active)	–	–	–	–	–
O=C(Oc1ccc([N+](=O)[O-])cc1)N1CCN(Cc2cccc(Oc3ccccc3)c2)CC1	inactive	–	inactive	inactive	inactive	–	–	–	–	inactive	–	–	–	inactive	inactive	inactive	inactive
CN1[C@H]2CC(O)C[C@H]1[C@H]1O[C@H]12 (stereo partly specified)	26.4 µM (active)	9.35 µM (active)	20.9 µM (active)	inactive	20.9 µM (active)	inactive	inactive	inactive	14.8 µM (active)	9.35 µM (active)	–	8.33 µM (active)	18.7 µM (active)	–	–	–	–
c1cc2c(cc1[C@H]1OC[C@H]3[C@H]1CO[C@H]3c1ccc3c(c1)OCO3)OCO2	inactive	inactive	–	inactive	–	inactive	inactive	–	–	inactive	–	inactive	–	–	–	–	–
C[C@H]1CCCC=CC2C[C@H](O)C[C@@H]2[C@H](O)C=CC(=O)O1 (stereo partly specified)	inactive	inactive	–	–	inactive	–	–	–	inactive	inactive	–	inactive	inactive	–	–	–	–
COc1ccc2c(c1)[C@]13CCCCC1C(C2)N(C)CC3 (stereo partly specified)	inactive	–	inactive	inactive	inactive	inactive	inactive	inactive	–	inactive	inactive	inactive	–	–	–	–	–
CC(C)(C)[C@]1(O)C[C@@H]2OC(=O)C[C@@]23C(=O)O[C@@H]2OC(=O)[C@H](O)C213 (stereo partly specified)	inactive	–	inactive	inactive	inactive	–	inactive	–	–	inactive	0.0332 µM (active)	inactive	–	–	–	–	–
O=C1CCC[C@@H]2[C@H]3CCCN4CCC[C@@H](CN12)[C@@H]34	–	inactive	inactive	–	–	–	inactive	–	–	inactive	inactive	inactive	–	–	–	–	–
C[C@@]12OC(=O)[C@]1([C@@H](O)[C@@H]1C=CCCC1)NC(=O)[C@H]2CCCl	0.0053 µM (active)	–	0.0187 µM (active)	0.0118 µM (active)	0.0105 µM (active)	0.001 µM (active)	0.0093 µM (active)	–	–	0.0235 µM (active)	0.0209 µM (active)	0.001 µM (active)	0.0332 µM (active)	–	–	–	–
CC=C(C)C(=O)N[C@@H](c1ccccc1)[C@@H](O)C(=O)O[C@H]1C[C@@]2(O)[C@@H](OC(=O)c3ccccc3)[C@@H]3[C@]4(OC(C)=O)CO[C@@H]4C[C@H](O)[C@@]3(C)C(=O)[C@H](OC(C)=O)C(=C1C)C2(C)C	inactive	–	inactive	–	inactive	0.001 µM (active)	–	–	–	inactive	–	inactive	–	–	–	–	–
CO[C@H]1CCC(O[C@H]2C[C@H]([C@]3(C)CC[C@]4(C[C@H](O)[C@@H](C)[C@@H]([C@@H](C)C=C(C)C(=O)[C@H](C)C[C@H](C)C(=O)O)O4)O3)O[C@]3(O[C@@H]([C@H]4O[C@@](O)(CO)[C@H](C)C[C@H]4C)C[C@H]3C)[C@H]2C)O[C@H]1C (stereo partly specified)	3.72 µM (active)	1.18 µM (active)	3.32 µM (active)	–	1.18 µM (active)	–	0.264 µM (active)	0.187 µM (active)	–	0.526 µM (active)	–	0.526 µM (active)	0.526 µM (active)	–	–	–	–
C[C@]12CC[C@H](O)CC1=CC[C@H]1[C@H]3CCC(=O)[C@@]3(C)CC[C@@H]12	inactive	–	–	18.7 µM (active)	inactive	–	16.6 µM (active)	–	14.8 µM (active)	inactive	0.418 µM (active)	–	–	–	–	–	–
N#C[C@H](O[C@@H]1O[C@H](CO[C@@H]2O[C@H](CO)[C@H](O)[C@H](O)[C@H]2O)[C@H](O)[C@H](O)[C@H]1O)c1ccccc1	20.9 µM (active)	18.7 µM (active)	–	–	–	5.9 µM (active)	9.35 µM (active)	–	23.5 µM (active)	20.9 µM (active)	–	13.2 µM (active)	18.7 µM (active)	–	–	–	–
